SMILES strings stand for the structures. Among all 52,000 compounds or so, about 4,300 (8.3%) were called active. Many of the other results were omitted from the sample, so actives are more common in it than they were. Values without a mark were called inactive. Rule as the data show it: active = survival mostly below about 52% (no sharp cut-off); inactive = mostly above about 56%.

For the assay, the system named is DeltatarO mutant. Nature of the assay: growth inhibition of S. aureus wild type versus tarO mutant, primary screen, teichoic acid synthesis inhibitors, RN4220, OD600 (AID 463173). Particulars: OD600, 18 h, stronger effect = lower value, screened at 18.75 µg/mL (by protocol).
Turning to `O=C(NCc1ccc2c(c1)CCN2C(=O)c1ccccc1)c1ccccc1`, the survival was 79%.
For `N#Cc1c(/N=C/c2cccnc2)sc2c1CCC2` the value was 100%.
For `Cc1cc(C)c(NC(=O)C(=O)NCCc2csc(-c3ccc(F)cc3)n2)c(C)c1` the value was 67%; for `Cc1ccc(C)c(NC(=O)Cn2c(=O)n(Cc3ccco3)c(=O)c3ccc(C(=O)NC4CCCC4)cc32)c1`, 95%.
With `CCc1ccc(S(=O)(=O)NCc2cccn2Cc2cccc(C)c2)cc1` the figure was 79%; with `CCc1cccc(NC(=O)Nc2csc3c2CCCC3)c1`, 114%; with `CCCCCCSc1ncc(C#N)c(N)n1`, 84%.
As for `COC(=O)c1ccc(Cn2c(SCc3ccccc3)nc3ccncc32)cc1`, the survival was 45% (active).
With `Cc1cccc(-c2nc(SCC(=O)Nc3ccc4c(c3)OCCO4)c(-c3ccccc3)[nH]2)c1` the figure was 58%.
For `CCOC(=O)c1c(NC(=O)CC)sc(C(=O)OC)c1C` the value was 75%.
For `O=C(Nc1ccc(F)cc1)c1oc2ccccc2c1NC(=O)C12CC3CC(CC(C3)C1)C2` the value was 96%.
In the case of `O=C(CCn1c(=O)c2sccc2n(Cc2ccc(F)cc2)c1=O)NCc1ccc2c(c1)OCO2`, the survival was 89%.
As to `CC(=O)ONC(=Nc1ccccc1C)c1nonc1N`, the survival is 101%.
With `COc1ccc2oc(-c3ccc(C)c(NC(=O)c4ccc5c(c4)OCCO5)c3)nc2c1` the figure was 70%; with `Clc1ccc(CNc2nc3ccccc3c3nc(-c4cccnc4)nn23)cc1`, 80%; with `COc1ccc(NC(=O)c2sc3nc(C)c(C(=O)Nc4ccc(C)cc4C)c(-c4sccc4C)c3c2N)cc1`, 91%.
With `FC(F)(F)c1cccc(Nc2nc3nonc3nc2Nc2ccc(Cl)cc2)c1` the figure was -16% (active); with `Cc1ccc(-c2cn3c(n2)sc2cc(C(=O)NCCCN4CCCCC4)ccc23)cc1`, -3% (active); with `COc1ccc(CC(CC(=O)O)C(=O)NCc2ccccc2)cc1` (stereo not drawn), 81%.
For `CCn1c(=O)c2cc(C(=O)NCCCN(C)Cc3ccccc3)sc2c2ccccc21` the value was 106%; for `COc1ccc(C2=NN(C(=O)CCC(=O)O)C(c3ccccc3F)C2)cc1OC` (stereo not drawn), 89%; for `Nc1nc(OC(C(F)(F)F)C(F)(F)F)nc(OC(C(F)(F)F)C(F)(F)F)n1`, 13% (active).
Turning to `COc1c(Cl)cc(C(=O)Nc2cc(-c3nc4ccccc4[nH]3)ccc2C)cc1Cl`, the survival is 49%.
With `COc1ccc(C)cc1NC(=O)Nc1cc(C(=O)NCc2ccc(C)cc2)ccc1N1CCCC1` the figure was 82%; with `N#C/C(=C\c1ccc(Cl)cc1)c1nc2ccccc2[nH]1`, 57%.
As for `Cc1ccc2cccc(NC(=O)C(C)Oc3ccc(Cl)cc3Cl)c2n1` (stereo not drawn), the survival was -2% (active).
With `CCc1ccc(-n2nc3cc(C)c(NC(=O)c4ccccc4C)cc3n2)cc1` the figure was 89%; with `CCOc1ccc(C2c3c(-c4ccccc4O)n[nH]c3C(=O)N2Cc2ccncc2)cc1` (stereo not drawn), 68%.
As to `Cc1cccc(OCC(=O)Nc2cccc(-c3nc4ccccc4s3)c2)c1`, the survival was 7% (active).
As for `COC(=O)c1ccc(C2c3c(-c4ccc(Br)cc4)n[nH]c3C(=O)N2c2ccc(Cl)cc2)cc1` (stereo not drawn), the survival is 93%.
With `COC(=O)CC1Oc2ccc(Cl)cc2-n2cc(-c3ccc(C)cc3)nc21` (stereo not drawn), the survival was 80%.
With `Cc1ccc(S(=O)(=O)NC2(C(F)(F)F)C(=O)Nc3c2c(=O)[nH]c(=O)n3-c2ccccc2)cc1` (stereo not drawn) the figure was 89%.
With `Cc1cccc(N2CCN(C(=O)c3ccc4nc(N5CCC(C)CC5)sc4c3)CC2)c1C` the figure was 1% (active); with `COc1ccc(CCN2C(=O)c3oc4cc(C)cc(C)c4c(=O)c3C2c2ccc(F)cc2)cc1OC` (stereo not drawn), 56%; with `COc1cc(C2C(C(=O)c3ccco3)=C(O)C(=O)N2CCc2ccccc2)ccc1O` (stereo not drawn), 86%.
For `CCNc1nc(NCC)nc(N(n2cnnc2)S(=O)(=O)c2ccc(C)cc2)n1` the value was 1% (active); for `CCOc1ccc(NC(=O)c2cc3c(n(-c4ccc(OC)cc4)c2=O)CC(C)(C)CC3=O)cc1`, 60%; for `Cc1ccc(CNC(=O)CC(C)S(=O)(=O)c2cc3c(cc2C)NC(=O)CO3)cc1` (stereo not drawn), 89%.
Take `CC(=O)c1ccc(N2CCN(c3ncnc4onc(C)c34)CC2)cc1`: the survival was 55%.
As to `O=C(Nc1nc2n(n1)C(c1ccc(F)cc1)C=C(c1ccccc1)N2)c1ccc(Cl)cc1` (stereo not drawn), the survival is 48%.
With `COC(=O)c1ccc(C(=O)OC)c(NC(=O)c2cc3nc(-c4ccc(C)cc4)cc(C(F)(F)F)n3n2)c1` the figure was 83%.
On to `COc1cc(NC(=O)C2CCN(c3nnc(C)c4c(C)n(-c5ccccc5)nc34)CC2)cc(OC)c1`, for which the survival is 87%.
With `Cc1ccc(NC(=O)CCc2nc(-c3ccccc3F)no2)c(C)c1` the figure was 93%; with `CCOc1ccc(NC(=O)Cn2ccn3nc(-c4ccc(OC)c(OC)c4)cc3c2=O)cc1`, 102%; with `CCc1ccc(-c2nc(CN3CCC(C(=O)NCCc4ccc(Cl)cc4)CC3)c(C)o2)cc1`, 77%.
Take `Cc1cc(C)c2c(CC(=O)N(Cc3ccc(Cl)cc3)Cc3ccco3)coc2c1`: the survival was 57%.
For the molecule `Cc1ccc(/C=C2\SC(=O)NC2=S)o1`, the survival is 33% (active).
For `Cc1ccc(C)c(Nc2nc(-c3ccccc3)c3cc(Br)ccc3n2)c1` the value was 43% (active).
With `O=C(CSc1nc2ccccc2nc1Cc1ccc(Cl)cc1)N1CCN(c2ccccc2F)CC1` the figure was 71%.
With `Cc1cc(C)c2c(=O)cc(C(=O)Nc3ccccc3Cl)oc2c1` the figure was 62%; with `O=C(O)c1ccc2nc(-c3cc4cc(Cl)ccc4oc3=O)[nH]c2c1`, 69%; with `O=C(c1ccc(F)cc1)c1cn(Cc2ccccc2F)c2cc3c(cc2c1=O)OCCO3`, 83%.
As to `Cc1ccc(CNC(=O)c2cc3c(=O)n4cccc(C)c4nc3s2)cc1`, the survival was 54% (active).
For `CCc1ccc(NC(=O)CSc2nnc(-c3nonc3NC(C)=O)n2-c2ccccc2)cc1` the value was 43% (active).
For `Cc1noc(-c2ccc(NCc3ccccc3)c([N+](=O)[O-])c2)n1` the value was 66%; for `COc1ccc(-c2noc(CN(C(=O)C(C)Oc3ccc(C)cc3)C(C)C)n2)cc1` (stereo not drawn), 63%; for `Oc1ccc(N=Cc2ccccc2O)cc1`, 109%.
For `Fc1ccc(Nc2c3c(nc4ccccc24)CCC3)cc1` the value was 69%; for `Cc1cc(Br)ccc1NC(=O)C1(S(=O)(=O)c2ccc(Cl)cc2)CC1`, 62%; for `CCOc1ccc(-c2cc(C(=O)NCc3ccc(OC)cc3)c3c(-c4ccc(F)cc4)[nH]nc3n2)cc1`, 77%.
Take `CCN(CC)CCCNC(=O)CN1N=C(c2ccccc2)CCC1=O`: the survival was 87%.
With `COc1ccc(Cl)cc1C1CC(=O)Nc2cc3c(cc21)OCCO3` (stereo not drawn) the figure was 102%; with `COc1cc(CNCCSc2nnnn2C)ccc1OCc1ccc(Cl)cc1Cl`, 30% (active).
With `Cc1ccc(NC(=O)C2CCCN2S(=O)(=O)c2ccc3nc(-c4ccccc4)[nH]c3c2)cc1F` (stereo not drawn) the figure was 71%.
For `COc1cccc(C2C(C(=O)Nc3ccccc3OC)=C(C)Nc3nc4ccccc4n32)c1` (stereo not drawn) the value was 51%.
For the molecule `CC(=O)c1ccc(NC(=O)CCn2nc(C)c(S(=O)(=O)N3CCC(C)CC3)c2C)cc1`, the survival was -5% (active).
With `Oc1ccccc1C1OC2CCCCC2C2=CCCCC21` (stereo not drawn) the figure was 34% (active).
For `COc1ccccc1CCNC(=O)C1CCN(c2nc3ccccc3nc2C(F)(F)F)CC1` the value was 117%.
With `COc1ccc(OC)c(C2c3c(-c4ccc(Br)cc4)n[nH]c3C(=O)N2c2ccc(Cl)cc2)c1` (stereo not drawn) the figure was 89%.
With `CN(C)c1ccc(CNC(=O)CCCn2ccc3cc(S(=O)(=O)N4CCCC4)ccc32)cc1`, the survival is 8% (active).
With `O=C1CCSC2(C(=O)N(Cc3ccc(F)cc3)c3ccccc32)N1c1ccccc1` (stereo not drawn) the figure was 78%; with `COc1cccc(NC(=O)c2sc3nc(C)c(C(=O)Nc4ccc(C)cc4C)c(-c4cccs4)c3c2N)c1`, 122%; with `CCOc1ccc(CCNC(=O)c2cc3sc(CC)cc3n2C)cc1OCC`, 55%.
In the case of `Cc1ccc(OCC(=O)Nc2nc(-c3ccc(Br)cc3)ns2)cc1C`, the survival is 110%.
For `NS(=O)(=O)c1ccc(CCNc2nc3c(-c4cccc(F)c4)nnn3c3ccc(Cl)cc23)cc1` the value was 65%.
For `COCCCNC(=O)c1sc2nc3n(c(=O)c2c1C)CCC3`, the survival was 91%.
With `CCOc1ccc(NC(=O)c2c(NCc3cccs3)sc3c2CCC(C)C3)cc1` (stereo not drawn) the figure was 129%; with `O=S(=O)(NCc1ccco1)c1cccc(S(=O)(=O)N2CCCCC2)c1`, 90%; with `CC(C)CC(C(=O)NCC1CCN(Cc2ccc(F)cc2)CC1)N1Cc2ccccc2C1=O` (stereo not drawn), 94%.
For `CCc1ccc(C(c2ccccc2)c2c(C)[nH]c3ccccc23)s1` (stereo not drawn) the value was 25% (active); for `CCOc1cc(CNC(=O)c2ccc(Cn3c(=O)c4cccn4c4cccnc43)cc2)ccc1OC`, 52% (active); for `CCc1ccc2nc(N(CCN(CC)CC)C(=O)c3ccco3)sc2c1`, 54%.
With `CCc1nn2c(=O)cc(COC(=O)c3ccccc3NC(=O)c3ccc(C(C)(C)C)cc3)nc2s1` the figure was 91%.
Consider `Cc1ccccc1NC(=O)c1ccc(N(Cc2ccccc2)S(C)(=O)=O)cc1`, for which the survival was 66%.
With `O=C1c2[nH]nc(-c3ccccc3O)c2C(c2ccc(F)cc2)N1CCO` (stereo not drawn) the figure was 78%.
As for `CCC(=O)Nc1ccc2nc(SCc3ccccc3)sc2c1`, the survival was 76%.
With `COc1ccc(-c2cc(C(=O)NCCc3ccc(Cl)cc3)[nH]n2)cc1` the figure was 72%; with `CCCCn1c(C2CC(=O)N(c3ccc(OCC)cc3)C2)nc2ccccc21` (stereo not drawn), 63%.

These data come from PubChem BioAssay AID463173 (ICCB-Longwood Screening Facility, Harvard Medical School, 2010).
